G9a inh: qHTS Assay for Inhibitors of Histone Lysine Methyltransferase G9a; Histone-lysine N-methyltransferase EHMT2 (Homo sapiens), Q96KQ7; G9a H3K9 monomethylation, AlphaScreen, 2 h; Potency, µM (top dose mostly 102 µM), for the others: at the highest dose activity, negative = inhibition, usual class: inhibitors; 350,000 compounds, 8.8% hits; further: potency means the concentration at half of the fitted maximal effect; on the % scale 0 is the no-effect control and ±100 the full control effect; nearly all actives have a fitted effect of over 75% in size
Target sequence (Q96KQ7 913-1193 limits assumed): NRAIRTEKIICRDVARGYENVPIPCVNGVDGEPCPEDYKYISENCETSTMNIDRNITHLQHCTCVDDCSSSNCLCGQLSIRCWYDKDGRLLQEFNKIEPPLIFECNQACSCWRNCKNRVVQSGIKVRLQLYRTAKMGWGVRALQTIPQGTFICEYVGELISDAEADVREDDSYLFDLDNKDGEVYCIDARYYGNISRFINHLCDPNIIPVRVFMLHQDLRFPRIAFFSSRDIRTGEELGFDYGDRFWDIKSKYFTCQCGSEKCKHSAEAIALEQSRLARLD
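Chemiluminescent proximity detection of H3K9 monomethylation, read after 10 min bead incubation in the dark. Reaction: 20 nM G9a, 500 nM biotin-H3K9 peptide, 20 uM SAM cofactor, 2 h, room temperature, following 15 min enzyme-compound preincubation.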
JMJD2A Tudor: qHTS Assay for Inhibitors of JMJD2A-Tudor Domain | AlphaScreen JMJD2A-Tudor / H3K4me3 peptide binding | Potency, µM (top dose mostly 114 µM), for the others: at the highest dose activity change, negative = inhibition, most hits filed as inhibitors | 390,000 compounds, 4.4% hits | AID 504339, 2011 | Lysine-specific demethylase 4A (Homo sapiens), O75164; further: potency means the concentration at half of the fitted maximal effect; on the % scale 0 is the no-effect control and ±100 the full control effect; nearly all actives have a fitted effect of over 50% in size
PLK1 PBD block: qHTS for Inhibitors of PLK1-PDB (polo-like kinase 1 - polo-box domain): Primary Screen. 360,000 compounds, 2.8% hits. Potency, µM, for inactives: max response, negative = inhibition, hits mostly inhibitors. Serine/threonine-protein kinase PLK1 (Homo sapiens), P53350. Plk1 PBD binding of FITC phosphopeptide, fluorescence polarization. AID 720504, 2013; further: potency means the concentration at half of the fitted maximal effect; series mostly up to about 57 µM; on the % scale 0 is the no-effect control and ±100 the full control effect; nearly all actives have a fitted effect of over 65% in size
PI5P4Ka inh: qHTS for Inhibitors of phosphatidylinositol 5-phosphate 4-kinase (PI5P4K). Phosphatidylinositol 5-phosphate 4-kinase type-2 alpha (Homo sapiens), P48426. PI5P4Kalpha enzyme, ADP-Glo luminescence, 60 min; hits give low values. max response, %. 330,000 compounds, 1.2% hits. AID 652105, 2013; active means max response of -50% or lower; inconclusive means between -30% and -50%; inactive means -30% or higher; further: value at the top dose of about 77 µM; on the % scale 0 is the no-effect control and ±100 the full control effect
Target sequence (P48426 whole entry, looked up): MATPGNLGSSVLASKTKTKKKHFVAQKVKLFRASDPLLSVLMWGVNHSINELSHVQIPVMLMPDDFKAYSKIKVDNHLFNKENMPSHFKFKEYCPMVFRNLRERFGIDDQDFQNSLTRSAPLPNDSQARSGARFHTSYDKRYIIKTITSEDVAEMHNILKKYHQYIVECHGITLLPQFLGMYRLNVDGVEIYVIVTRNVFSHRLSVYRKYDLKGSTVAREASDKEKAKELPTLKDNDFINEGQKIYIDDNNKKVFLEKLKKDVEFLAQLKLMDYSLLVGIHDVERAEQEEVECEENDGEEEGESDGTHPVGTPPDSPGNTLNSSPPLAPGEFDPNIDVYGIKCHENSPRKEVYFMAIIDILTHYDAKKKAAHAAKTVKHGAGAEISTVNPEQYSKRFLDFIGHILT
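ADP-Glo luminescence end-point after a 60 min room-temperature kinase reaction. PI5P4Kalpha and substrate in HEPES pH 7.4 buffer with EGTA, 0.1% CHAPS and 5% DMSO; ATP at 5 microM final.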
BAZ2B block: qHTS Assay for Inhibitors of BAZ2B; Potency, µM (top dose mostly 114 µM), for inactives: at the top dose activity change, negative = inhibition, hits mostly inhibitors; AID 504333, 2011; AlphaScreen BAZ2B-H3K14Ac peptide displacement; Bromodomain adjacent to zinc finger domain protein 2B (Homo sapiens), Q9UIF8; 360,000 compounds, 4.4% hits; further: potency means the concentration at half of the fitted maximal effect; on the % scale 0 is the no-effect control and ±100 the full control effect; nearly all actives have a fitted effect of over 60% in size
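Multi-concentration screen (max 110 uM) measuring displacement of acetylated histone H3 peptide from BAZ2B by AlphaScreen, using 50 nM protein, 50 nM peptide and 10 ug/mL streptavidin donor plus Ni-chelate acceptor beads.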
HP1b chromo inh: HTS for Inhibitors of HP1-beta Chromodomain Interactions with Methylated Histone Tails. 390,000 compounds, 0.56% hits. Chromobox protein homolog 1 (Homo sapiens), P83916. Potency, µM (doses to about 114 µM), inactives show at the highest dose activity change, negative = inhibition, hits mostly inhibitors. AlphaScreen HP1-beta / biotin-H3K9me3 peptide binding; further: potency means the concentration at half of the fitted maximal effect; nearly all actives have a fitted effect of over 70% in size
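AlphaScreen: HP1-beta (50 nM) preformed 30 min with biotin-H3(1-18)K9me3 peptide (50 nM) in PBS pH 7.4, 0.01% Tween-20. Compound added for 30 min at RT, then streptavidin donor/nickel chelate acceptor beads (10 ug/mL) for 30 min.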
* marks the source's active call; other numbers are inactive results; ? = inconclusive; . = no result given; [ ] = another dose, or the depositor's remark. A selection: hits, their analogues and other compounds. The true share with any hit is near 12%. Unless noted, the call rests on the fitted dose curve; in most records, active means well fitted curve in the direction sought with a large enough effect; inconclusive means small, poorly fitted or top-dose-only effect, or another doubt; inactive means no such curve, though single readings can be large; an effect the other way counts as inactive or inconclusive.

SMILES | G9a inh | JMJD2A Tudor | PLK1 PBD block | PI5P4Ka inh | BAZ2B block | HP1b chromo inh
COc1ccc(C2CC(=O)N(CC(=O)Nc3ccc(C(C)=O)cc3)c3ccccc3S2)cc1OC (stereo not drawn) | -23%[59 µM] | -21% | . | . | -19% | 25%
CSc1ccc(C(c2c(C)[nH][nH]c2=O)c2c(C)[nH][nH]c2=O)cc1 | . | -36% | ? | -4 | -5% | 14%
O=C(Oc1ccc2c(c1)O/C(=C\c1ccncc1)C2=O)c1cccs1 | . | ? | 0% | ? | -31% | 20%
N#C/C(=C/c1ccc(N2CCOCC2)o1)c1nc2ccccc2[nH]1 | 8.9µM* | ? | 101% | -21 | ? | -19%
COc1cccc(C2=N/C(=C\N(C)C)C(=O)O2)c1 | -6%[59 µM] | -32%[11.4 µM] | 17µM* | -29 | 2% | ?
Cc1ccc(N2C(=O)C(CC(=O)Nc3cccc(F)c3)N(C3CC3)C2=O)cc1 (stereo not drawn) | 45µM* | -13% | -3% | 1 | -16% | 42%
Cc1ccc(-n2cc(CN3CCNC(=O)CC3)c(-c3cccc(C)c3)n2)cc1 | . | ? | 17µM* | -7 | ? | ?
COC(=O)COc1cccc(NC(=O)c2ccc(Cl)cc2)c1 | 23% | ? | 30µM* | 1 | -15% | 4%
C=CCn1c(SCc2ccc(C#N)cc2)nnc1-c1ccccc1 | 1.4µM* | -7% | -2% | . | -1% | 39%
COc1ccc(-c2ccn(-c3cccc(F)n3)n2)cc1 | 14µM* | ? | -14% | -5 | -16% | 9%
CC1=NN(C(N)=S)C(=O)C1N=Nc1c(C)cc(C)cc1C (stereo not drawn) | 7% | -13% | -19% | -5 | ? | 6%
CC(C)Oc1ccc(C(=O)NCC(c2ccc(N(C)C)cc2)N2CCc3ccccc32)cc1 (stereo not drawn) | 14µM* | 7.1µM* | . | . | 16µM* | ?
c1ccc2c(c1)ccc1ccccc12 | . | 50% | -7% | -4 | . | 97%
COc1cc(S(=O)(=O)N(Cc2cccc(OC)c2OC)CC2CCCO2)ccc1-n1cnnn1 (stereo not drawn) | 50µM* | -22% | -3% | 0 | -39% | 29%
O=C(Nc1ccc(F)cc1)C(c1cccc(F)c1)N1CCN(C(=O)c2ccco2)CC1 (stereo not drawn) | . | . | -5% | 0 | . | .
COc1cc(Cl)c(C)cc1NC(=O)c1cc(S(=O)(=O)N2CCCC2)ccc1F | 5%[59 µM] | -10% | . | . | 3% | 13%
O=C(CSc1nc(=O)n(CCCN2CCOCC2)c2c1CCC2)Nc1cccc(F)c1 | 2% | -20% | 1% | 2 | -5% | 25%
COc1ccc(-n2ncc3c2CC(C)(C)CC3NC(=O)c2cnc(C)cn2)cc1 (stereo not drawn) | 11%[59 µM] | -3% | -22% | -5 | -8% | 47%
O=C(Nc1ccc(N2CCCC2)cc1)c1ccc2ccccc2c1 | 6.3µM* | -10% | 1% | -10 | 1% | 11%
Cc1ccc(S(=O)(=O)NCCC(=O)Nc2ccc(C)cc2C(=O)c2ccccc2)cc1 | 5%[59 µM] | 50µM* | 27µM* | -13 | -32% | -7%
CCCOc1ccccc1NC(=O)/C=C/C(N)=O | 35µM* | -5% | -15% | . | 9% | 15%
COc1ccc(C(=O)N2CCOCC2)cc1Br | 3%[12.7 µM] | -6%[57.1 µM] | -4% | 1 | 11% | 50%
COc1cc2ncnc(NCc3cccc(Cl)c3)c2cc1OC | 40µM* | -4% | 3% | 1 | -4% | 29%
O=S(=O)(/N=C(/Sc1ccccc1)c1ccccc1)c1ccccc1 | -21% | -15% | 1.9µM* | 0 | 23% | 102%
O=C(Nc1ccc2nc([C@@H]3O[C@H](CO)[C@@H](O)[C@H](O)[C@H]3O)[nH]c2c1)NC(c1ccccc1)c1ccccc1 | . | . | -8% | ? | . | .
SMILES | G9a inh | JMJD2A Tudor | PLK1 PBD block | PI5P4Ka inh | BAZ2B block | HP1b chromo inh
COC(=O)CCSc1nc2sc3c(c2c(=O)n1Cc1ccccc1)CCC(C(C)(C)C)C3 (stereo not drawn) | 49%[59 µM] | -10% | . | . | -14% | 32%
CCCCC(=O)NNC(=S)NCc1ccccc1 | 22%[12.7 µM] | -16% | -6% | 2 | -15% | 35%
COC(CNC(=O)c1ccc(N2CCc3ccccc32)c([N+](=O)[O-])c1)OC | 45µM* | ? | 0% | 0 | 40µM* | ?
C#CCOCCOCCOCCNc1nc(N2CCN(C(=O)CCCCCCCCCCNC(=O)[C@@H](CCC(=O)O)n3cc(CCCCCN)nn3)CC2)nc(N2CCN(C(=O)CCCCCCCCCCNC(=O)[C@H](CO)n3cc(CCCSC)nn3)CC2)n1 | -11%[2.33 µM] | 45µM* | ? | -2 | ? | 28%
O=c1[nH]c(C(Cl)Cl)nc2sc3c(c12)CCN(Cc1ccccc1)C3 | 8.9µM* | 79µM* | ? | -23 | ? | 27%
COc1cc(C2C(C(=O)c3ccco3)=C(O)C(=O)N2Cc2ccccc2)ccc1O (stereo not drawn) | 71µM* | 56µM* | -13% | -9 | -29% | -5%
CCCCC(=O)NNC(=S)NC(=O)c1ccc([N+](=O)[O-])cc1 | 2.8µM* | 32µM* | 24µM* | -25 | ? | ?
COc1ccccc1NC(=O)c1c(NCc2sccc2C)sc2c1CCCCC2 | 10µM* | 45µM* | . | . | 32µM* | ?
COc1ccc(S(=O)(=O)N2CCN(CC(=O)Nc3ccc(F)c(F)c3)CC2)cc1 | 45µM* | -11% | -2% | 0 | 8% | 13%
CCN1CCN(c2csc3ccc(Cl)cc3c2=O)CC1 | -27%[59 µM] | -14% | . | . | -6% | 32%[57 µM]
CC(=O)c1cccc(-c2ccnc3c2CC(C(=O)Nc2ccccc2)O3)c1 (stereo not drawn) | . | . | -5% | -15 | . | .
Cc1ccc(C(=O)COC(=O)c2cnccn2)cc1 | ? | -51% | -2% | . | 2% | 30%
Cc1cc(C(C)(C)C)ccc1OCCN1CCCC1 | 32µM* | 8.9µM* | -2% | 8 | ? | -56%
O=C1NN(c2ccc(F)cc2)C(=O)/C1=C\C=C\c1ccco1 | ? | ? | -20% | ? | -39% | -35%
COCCNC(=O)c1[nH]c2cc(C)ccc2c1Sc1ccc(Cl)cc1 | -26%[59 µM] | -20% | . | . | -12% | 2%
CCN1C(=O)[C@@H]2[C@H](C1=O)[C@@H]1C(=O)Nc3ccccc3C(=O)N1[C@@H]2c1ccc(OC)cc1 | 2%[2.33 µM] | -8% | 3% | 6 | -24% | 25%
